# CYP2C19 inhib = human CYP2C19 inhibition; CYP2C19 Supersomes, luciferin-H EGE luminescence, 30 min; inhibition, % at 5 µM; actives 21% (n = 96,000); AID 778;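 active = CYP2C19 inhibition above a set limit at 5 µM in the primary screen, cut at about 50% in these data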;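 also: plate controls were negative control wells for no effect and 2.5 mM tranylcypromine positive control for full effect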
# Target sequence (P33261 whole entry, looked up): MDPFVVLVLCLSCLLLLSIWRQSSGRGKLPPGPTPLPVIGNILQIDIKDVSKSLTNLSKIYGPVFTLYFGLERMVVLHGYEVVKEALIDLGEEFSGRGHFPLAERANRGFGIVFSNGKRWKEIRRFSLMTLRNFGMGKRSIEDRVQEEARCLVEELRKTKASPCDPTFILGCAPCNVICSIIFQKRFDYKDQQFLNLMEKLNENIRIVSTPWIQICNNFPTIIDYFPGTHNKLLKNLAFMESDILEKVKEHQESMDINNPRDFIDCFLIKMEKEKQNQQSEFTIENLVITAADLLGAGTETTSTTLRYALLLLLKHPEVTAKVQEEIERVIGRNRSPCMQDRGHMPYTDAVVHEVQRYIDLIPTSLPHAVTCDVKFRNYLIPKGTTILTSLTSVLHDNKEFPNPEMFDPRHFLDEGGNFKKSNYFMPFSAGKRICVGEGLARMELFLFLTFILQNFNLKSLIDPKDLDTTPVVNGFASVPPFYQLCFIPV
# CYP2C19 act = activators of human cytochrome P450 2C19; P33261; recombinant CYP2C19, luciferin-H EGE luminescence; stronger effect = higher value; 0 = fully inhibited enzyme, 1 = untreated enzyme; activation factor at 5 µM; 96,000 tested, under 10 active;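 active = activation factor of at least 2 at 5 µM in the primary screen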;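 also: 0 = wells with 2.5 mM tranylcypromine and 1 = vehicle-only wells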
# CYP2C9 activ = CYP2C9 (human) activation; P11712; recombinant CYP2C9, luciferin-H conversion, luminescence; stronger effect = higher value; factor 1 = untreated enzyme, 0 = blocked; activation factor at 5 µM; actives 1.4% (n = 96,000); AID 1024;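 active = activation factor of 2 or more for CYP2C9 at a 5 µM dose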;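 also: 0 = sulfaphenazole-blocked wells and 1 = vehicle-only wells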
# CYP2C9 inhib = inhibitors of human CYP2C9; P11712; CYP2C9 Supersomes, luciferin-H conversion, luminescence; inhibition, % at 5 µM; actives 20% (n = 96,000); AID 777;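 active = blocking of liver enzyme CYP2C9 beyond about 50% at 5 µM, limit read from the data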
# MRP reversal = MRP-mediated drug resistance reversal. H69AR cells + 2 uM doxorubicin, CellTiter-Glo, 72 h. differential viability (reversal), % at 10 µM. actives 0.04% (n = 85,000);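 active = viability drop by adding the cancer drug above about 55%, with treated viability meeting a 40% cutoff, limit read from the data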;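 also: viability without doxorubicin minus viability with 2 µM doxorubicin for each compound; larger differential means the compound sensitizes cells more to doxorubicin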
# MRP1 act = MRP-1 activation. H69AR cells + doxorubicin, viability rescue, CellTiter-Glo. viability increase, % at 10 µM. actives 0.61% (n = 140,000). AID 799;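 active = viability gain under doxorubicin at or above a set limit, the compound median plus 3 SD, cut at about 4.7% in these data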;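 also: MRP-1 overexpressing cells given doxorubicin 25 µM after compound pretreatment; 18-22 h compound pretreatment then 72 h with doxorubicin before readout; 0% = doxorubicin-only wells and 100% = vehicle-treated cells without doxorubicin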
# * = called active by the depositor; . = not tested or not shown. Most compounds without a hit are left out; they make up all but 21% or so of the library.
SMILES,CYP2C19 inhib,CYP2C19 act,CYP2C9 activ,CYP2C9 inhib,MRP reversal,MRP1 act
Cc1ccc(OCc2nc(C#N)c(NCc3ccc4c(c3)OCO4)o2)cc1,98.2*,0,0,99.1*,26.5,-2.5
CC1CC(C)(C)N(C(=O)CSc2ccc(-c3ccc(F)cc3)nn2)c2ccccc21 (stereo unspecified),49.4,0.5,0.4,57.9*,.,-3.8
Cc1nn(C)cc1C(=O)Nc1cc(Oc2ccc(Cl)cc2)cc([N+](=O)[O-])c1,-15.3,1.2,0.5,51.5*,.,0.8
O=c1c2c3nc4ccccc4nc3n(/N=C/c3ccco3)c2ncn1CCC1=CCCCC1,54.7*,0.5,0.4,57.9*,4.6,.
CCOC(=O)c1cc(CC)sc1/N=C/c1c(O)ccc2ccccc12,.,.,.,.,.,-4.0
COc1ccc(Cn2c(-c3ccc(C)cc3)nc3c(c(=O)c4ccccc4n3C)c2=O)cc1,.,.,.,.,.,-2.6
CC(C)C(=O)N1CCC(CN=CC2=C(O)CC(C)(C)CC2=O)CC1,.,.,.,.,7.3,0.6
COc1ccccc1N1CCN(C(CNS(=O)(=O)c2ccccc2)c2cccnc2)CC1 (stereo unspecified),86.1*,0.1,0.4,62.0*,-1.7,-0.2
Cc1ccccc1C(=O)N1CCCN(C(=O)c2ccccc2C)CC1,58.1*,0.4,1,3.6,6.7,-1.2
CCOc1ccccc1N1Cc2cc(C)c(C)cc2C1,54.4*,0.5,0.8,22.9,.,-2.8
Cc1cccc(NC(=O)/C(=C\c2ccc([N+](=O)[O-])o2)NC(=O)c2ccc(Cl)cc2)c1,.,.,.,.,.,5.7*
COc1ccc(-c2cc(C(F)F)n3ncc(C(=O)N4CCSCC4)c3n2)cc1,39.6,0.6,0.2,76.0*,-7.3,-3.9
CC(=O)Nc1ccc(S(=O)(=O)N2CCN(C(=O)N3CCCCCC3)CC2)cc1,22.9,0.8,0.5,51.3*,-1.2,0.2
Cc1ccnc(NC(=O)COc2c(C)cc(C)cc2[N+](=O)[O-])c1,.,.,.,.,.,-0.7
O=C(O)c1cn(-c2ccc(F)c(F)c2)c2c(F)c(F)c(F)c(F)c2c1=O,9.4,0.9,0.9,6.6,.,-2.1
COc1ccc(C(=S)N2CCN(C)CC2)cc1,2.5,1,1,-2.6,6.0,-0.9
COc1ccc(C2CN=NC23CCCc2ccccc2C3=O)cc1 (stereo unspecified),59.1*,0.4,0.5,47.5,.,-4.7
O=C(CCCOc1ccc(Cl)cc1Cl)Nc1cccnc1,72.2*,0.3,0.5,51.5*,.,2.7
Cc1ccc(Cl)cc1NC(=O)CC(O)(C(F)(F)F)C(F)(F)F,74.8*,0.3,0.6,36.7,-2.4,-2.6
COC(=O)CN(c1cc(OC)ccc1OC)S(=O)(=O)c1ccc(OC)c(OC)c1,95.3*,0,0.4,63.2*,8.9,-1.9
Clc1ccc(CN2C3=NCCCN3c3ccccc32)cc1,-1.2,1,1.1,-10.3,0.1,-5.4
O=C1CC(N(O)C2CC(=O)N(Cc3ccccc3)C2=O)C(=O)N1Cc1ccccc1 (stereo unspecified),17.1,0.8,0.9,11.1,0.1,-0.3
C/C(=N\NC(=O)CC1N=C(Cc2ccccc2)NNC1=O)c1ccc(Cl)cc1Cl (stereo unspecified),19.1,0.8,0.8,24.0,-12.1,-4.1
Cc1ccc(C(=O)COc2ccccc2N2C(=O)c3ccccc3C2=O)cc1,.,.,.,.,.,1.9
COC(=O)c1sc2nc(SCc3cccc(F)c3)n(N)c(=O)c2c1C,.,.,.,.,.,-0.5
SMILES,CYP2C19 inhib,CYP2C19 act,CYP2C9 activ,CYP2C9 inhib,MRP reversal,MRP1 act
Cc1ccc(NC(=O)CS(=O)CC(=O)N(c2ccc(C)cc2)C(C)C(=O)NC2CCCCC2)cc1 (stereo unspecified),.,.,.,.,7.2,-2.5
CC(C)(C)n1nc(-c2ccc(Cl)cc2)c2c(N)ncnc21,58.6*,0.4,0.9,12.9,.,-6.4
CC1(C(=O)Nc2nnc(C(C)(C)C)s2)Cc2ccccc2C(=O)O1 (stereo unspecified),-5.2,1.1,0.9,12.5,-2.8,-1.9
CCCC(=O)Nc1ccc(N2CCN(C(=O)c3cccs3)CC2)cc1,28.5,0.7,0.6,44.9,-10.8,-2.7
COc1ccc(C(N)=S)c(OC)c1,.,.,.,.,.,-1.2
Cc1cc2nnn(-c3nnc(-c4ccccc4)c4ccccc34)c2cc1C,14.4,0.9,1,-2.2,.,-0.1
O=C(CN1CCOCC1)OCCCC1CCCCC1,72.7*,0.3,0.9,8.3,.,0.3
O=C(COC(=O)c1ccco1)NCc1cccs1,37.5,0.6,0.9,5.6,25.8,-3.6
O=C(NC1CCCC1)c1ccc2nc(-c3ccco3)c(-c3ccco3)nc2c1,22.1,0.8,0.4,58.7*,-6.3,-3.1
Cc1cccc(NC(=O)CC2CCC2)c1,27.4,0.7,1.1,-6.6,12.5,-1.3
COc1ccc(-c2oc(NC(=O)CSc3nncn3C)c(C#N)c2-c2ccc(OC)cc2)cc1,39.0,0.6,0.4,58.0*,.,-6.0
CCOC(=O)c1ccc(NC(=O)CC2C(=O)N(c3ccccc3)C(=O)N2CCCOC)cc1 (stereo unspecified),91.6*,0.1,0.2,78.7*,14.6,0.1
Cc1ccc2c(c1)CCCN2C(=O)c1ccco1,12.8,0.9,1.2,-22.8,-5.8,-0.4
O=C(NCc1ccccc1)N[C@@H](Cc1ccccc1)C(=O)O,17.0,0.8,1,-4.0,1.7,-0.3
O=C(Cc1nc(-c2ccc([N+](=O)[O-])cc2)cs1)Nc1ccccc1,29.7,0.7,0.4,62.5*,.,2.1
O=C(Oc1ccc(-c2cnc3ccccc3n2)cc1)c1ccc(Br)o1,58.5*,0.4,0.8,20.0,-2.4,-0.8
CC(NC(=O)c1ccnc(C(C)(C)C)c1)c1ccccc1 (stereo unspecified),55.6*,0.4,0.4,55.3*,11.6,-0.3
O=C(OCc1ccccc1)c1ccc2c(c1)-c1ccccc1C2=O,34.6,0.7,0.4,55.3*,.,2.2
COC(=O)CSc1cc(C(=O)c2nccn2C)c2ccccc2n1,81.7*,0.2,0.5,52.2*,1.4,-0.5
C/C(=N/NC(=O)c1cnccn1)c1cccs1,.,.,.,.,.,0.4
COc1cccc(OCCCN2CCN(S(=O)(=O)c3ccc(NC(C)=O)cc3)CC2)c1,86.0*,0.1,0.2,79.9*,-17.0,-1.1
C=CCNC(=O)CC(C)C(CCCCC)C(=O)O (stereo unspecified),2.9,1,0.8,15.2,-13.9,-3.2
CCOC(=O)C1=C(c2ccccc2)NC(=S)NC1c1cccc([N+](=O)[O-])c1 (stereo unspecified),.,.,.,.,.,-1.0
c1ccc(CCn2nnnc2CN2CCCc3ccccc32)cc1,96.3*,0,0.3,67.0*,6.3,-4.8
Cc1ccccc1OCc1nnc(SCC(=O)Nc2ccc(N3CCOCC3)c(Cl)c2)n1C,57.5*,0.4,0.8,23.2,1.4,-1.4
O=C(c1cccnc1)N1CCN(C(=O)c2ccccc2F)CC1,51.4*,0.5,0.3,65.4*,-7.8,-1.8
CCC1CCCCN1C(=O)N[C@@H](Cc1ccccc1)C(=O)O (stereo partly specified),-1.5,1,1.1,-10.0,-1.2,-1.4

# Screening data as filed in PubChem.
